The campaign covered roughly 5,500 compounds. About 2,000 (36%) were called active. Not shown: some 18% with an inconclusive outcome. Rule as the data show it: active = normalized growth mostly below about 0.91 (no sharp cut-off); inconclusive = no clear call, values can overlap the other calls; inactive = mostly above about 0.92. This is one part of the list.
Assay: chemical genetic growth profiling, strain panel (AID 1159580);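 also: tested at 20 µM; growth read once vehicle control cultures reached saturation at 30 °C; 1 = growth at the plate median or of vehicle wells; lower values mean less growth of the strain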
Settings: growth OD
[1] = S. cerevisiae deletion strains, locus YDL101C, strain DUN1, stronger effect = lower value
[2] = S. cerevisiae deletion strains, locus YHR030C, strain SLT2, stronger effect = lower value

Measured: normalized growth

O=C1NC(c2ccccc2Cl)Nc2ccccc21 (stereo not drawn)
inactive: S. cerevisiae deletion strains, locus YAL013W, strain DEP1, stronger effect = lower value 0.997 | S. cerevisiae deletion strains, locus YBR229C, strain ROT2, stronger effect = lower value 1 | S. cerevisiae deletion strains, locus YCL061C, strain MRC1, stronger effect = lower value 0.992 | [1] 1.01 | S. cerevisiae deletion strains, locus YDL134C, strain PPH21, stronger effect = lower value 1.01 | S. cerevisiae deletion strains, locus YDR150W, strain NUM1, stronger effect = lower value 0.998 | S. cerevisiae deletion strains, locus YEL061C, strain CIN8, stronger effect = lower value 0.981 | S. cerevisiae deletion strains, locus YGR078C, strain PAC10, stronger effect = lower value 0.997 | [2] 1.04 | S. cerevisiae deletion strains, locus YHR087W, strain rtc3, stronger effect = lower value 0.998 | S. cerevisiae deletion strains, locus YJL187C, strain SWE1, stronger effect = lower value 0.993 | S. cerevisiae deletion strains, locus YJR043C, strain POL32, stronger effect = lower value 1.02 | S. cerevisiae deletion strains, locus YJR075W, strain HOC1, stronger effect = lower value 0.97 | S. cerevisiae deletion strains, locus YLR039C, strain RIC1, stronger effect = lower value 0.973 | S. cerevisiae deletion strains, locus YLR058C, strain SHM2 (second series), stronger effect = lower value 1 | S. cerevisiae deletion strains, locus YLR085C, strain ARP6, stronger effect = lower value 0.951 | S. cerevisiae deletion strains, locus YLR262C, strain YPT6, stronger effect = lower value 0.977 | S. cerevisiae deletion strains, locus YML094W, strain GIM5, stronger effect = lower value 0.989 | S. cerevisiae deletion strains, locus YMR219W, strain ESC1, stronger effect = lower value 1 | S. cerevisiae deletion strains, locus YMR263W, strain SAP30, stronger effect = lower value 1.01 | S. cerevisiae deletion strains, locus YNL153C, strain GIM3, stronger effect = lower value 1 | S. cerevisiae deletion strains, locus YNL298W, strain CLA4 (second series), stronger effect = lower value 0.997 | S. cerevisiae deletion strains, locus YNL322C, strain KRE1, stronger effect = lower value 0.99 | S. cerevisiae deletion strains, locus YNR030W, strain Alg12, stronger effect = lower value 0.984 | S. cerevisiae deletion strains, locus YPL055C, strain LGE1, stronger effect = lower value 1.03 | S. cerevisiae deletion strains, locus YPL241C, strain CIN2, stronger effect = lower value 0.981 | S. cerevisiae deletion strains, locus YPR135W, strain CTF4, stronger effect = lower value 1.05 | S. cerevisiae strains, strain wild type, stronger effect = lower value 1.01

O=C1Nc2ccccc2/C1=N/N=C\c1cc(Br)cc(Br)c1O
inactive: S. cerevisiae deletion strains, locus YAR019C, strain CDC15, stronger effect = lower value 0.947 | S. cerevisiae deletion strains, locus YBL105C, strain PKC1, stronger effect = lower value 0.959 | S. cerevisiae deletion strains, locus YBR135W, strain CKS1, stronger effect = lower value 0.964 | S. cerevisiae deletion strains, locus YBR136W, strain MEC1, stronger effect = lower value 0.955 | S. cerevisiae deletion strains, locus YBR160W, strain CDC28, stronger effect = lower value 0.959 | S. cerevisiae deletion strains, locus YDL017W, strain CDC7, stronger effect = lower value 0.957 | S. cerevisiae deletion strains, locus YDL028C, strain MPS1, stronger effect = lower value 0.95 | [1] 0.946 | S. cerevisiae deletion strains, locus YDL108W, strain KIN28, stronger effect = lower value 0.957 | S. cerevisiae deletion strains, locus YDL132W, strain cdc53, stronger effect = lower value 0.944 | S. cerevisiae deletion strains, locus YDR052C, strain DBF4, stronger effect = lower value 0.944 | S. cerevisiae deletion strains, locus YDR054C, strain cdc34, stronger effect = lower value 0.916 | S. cerevisiae deletion strains, locus YDR226W, strain ADK1, stronger effect = lower value 0.951 | S. cerevisiae deletion strains, locus YFL009W, strain cdc4, stronger effect = lower value 0.945 | S. cerevisiae deletion strains, locus YFL029C, strain CAK1, stronger effect = lower value 0.949 | S. cerevisiae deletion strains, locus YFR003C, strain YPI1, stronger effect = lower value 0.947 | S. cerevisiae deletion strains, locus YFR028C, strain CDC14, stronger effect = lower value 0.964 | S. cerevisiae deletion strains, locus YIL147C, strain SLN1, stronger effect = lower value 0.948 | S. cerevisiae deletion strains, locus YJR016C, strain ILV3, stronger effect = lower value 0.969 | S. cerevisiae deletion strains, locus YKL193C, strain SDS22, stronger effect = lower value 0.937 | S. cerevisiae deletion strains, locus YMR001C, strain CDC5, stronger effect = lower value 0.945 | S. cerevisiae deletion strains, locus YMR277W, strain FCP1, stronger effect = lower value 0.959 | S. cerevisiae deletion strains, locus YNL161W, strain CBK1, stronger effect = lower value 0.943 | S. cerevisiae deletion strains, locus YNL207W, strain RIO2, stronger effect = lower value 0.957 | S. cerevisiae deletion strains, locus YNL222W, strain SSU72, stronger effect = lower value 0.96 | S. cerevisiae deletion strains, locus YOL078W, strain AVO1, stronger effect = lower value 0.937 | S. cerevisiae deletion strains, locus YOR329C, strain SCD5, stronger effect = lower value 0.937 | S. cerevisiae deletion strains, locus YPL209C, strain IPL1, stronger effect = lower value 0.967 | S. cerevisiae deletion strains, locus YPR025C, strain CCL1, stronger effect = lower value 0.959 | S. cerevisiae deletion strains, locus YPR106W, strain ISR1, stronger effect = lower value 0.943 | S. cerevisiae deletion strains, locus YPR111W, strain DBF20, stronger effect = lower value 0.933 | S. cerevisiae deletion strains, strain TSCII, stronger effect = lower value 0.951
active: S. cerevisiae deletion strains, locus YDL214C, strain PRR2, stronger effect = lower value 0.231 | S. cerevisiae deletion strains, locus YDR477W, strain SNF1, stronger effect = lower value 0.246 | S. cerevisiae deletion strains, locus YER123W, strain YCK3, stronger effect = lower value 0.233 | S. cerevisiae deletion strains, locus YER133W, strain GLC7, stronger effect = lower value 0.249 | S. cerevisiae deletion strains, locus YFR019W, strain FAB1, stronger effect = lower value 0.396 | S. cerevisiae deletion strains, locus YGR040W, strain KSS1, stronger effect = lower value 0.278 | S. cerevisiae deletion strains, locus YGR052W, strain FMP48, stronger effect = lower value 0.132 | S. cerevisiae deletion strains, locus YGR092W, strain DBF2, stronger effect = lower value 0.121 | [2] 0.128 | S. cerevisiae deletion strains, locus YHR079C, strain IRE1, stronger effect = lower value 0.132 | S. cerevisiae deletion strains, locus YHR082C, strain KSP1, stronger effect = lower value 0.124 | S. cerevisiae deletion strains, locus YHR205W, strain SCH9, stronger effect = lower value 0.0116 | S. cerevisiae deletion strains, locus YJL095W, strain BCK1, stronger effect = lower value 0.112 | S. cerevisiae deletion strains, locus YJL157C, strain FAR1, stronger effect = lower value 0.147 | S. cerevisiae deletion strains, locus YJR066W, strain TOR1 (second series), stronger effect = lower value 0.393 | S. cerevisiae deletion strains, locus YJR066W, strain TOR1, stronger effect = lower value 0.114 | S. cerevisiae deletion strains, locus YKL048C, strain ELM1, stronger effect = lower value 0.303 | S. cerevisiae deletion strains, locus YKL067W, strain YNK1, stronger effect = lower value 0.194 | S. cerevisiae deletion strains, locus YKL101W, strain HSL1, stronger effect = lower value 0.225 | S. cerevisiae deletion strains, locus YKL203C, strain TOR2, stronger effect = lower value 0.209 | S. cerevisiae deletion strains, locus YLR113W, strain HOG1, stronger effect = lower value 0.331 | S. cerevisiae deletion strains, locus YLR133W, strain CKI1, stronger effect = lower value 0.134 | S. cerevisiae deletion strains, locus YLR403W, strain SFP1, stronger effect = lower value 0.0728 | S. cerevisiae deletion strains, locus YML070W, strain DAK1, stronger effect = lower value 0.259 | S. cerevisiae deletion strains, locus YMR205C, strain PFK2 (second series), stronger effect = lower value 0.204 | S. cerevisiae deletion strains, locus YNL006W, strain LST8, stronger effect = lower value 0.764 | S. cerevisiae deletion strains, locus YNL020C, strain ARK1, stronger effect = lower value 0.114 | S. cerevisiae deletion strains, locus YNL183C, strain NPR1, stronger effect = lower value 0.128 | S. cerevisiae deletion strains, locus YNL307C, strain MCK1 (second series), stronger effect = lower value 0.128 | S. cerevisiae deletion strains, locus YOL136C, strain PFK27, stronger effect = lower value 0.198 | S. cerevisiae deletion strains, locus YOR061W, strain CKA2, stronger effect = lower value 0.105 | S. cerevisiae deletion strains, locus YOR119C, strain RIO1, stronger effect = lower value 0.184 | S. cerevisiae deletion strains, locus YOR231W, strain MKK1, stronger effect = lower value 0.139 | S. cerevisiae deletion strains, locus YPL031C, strain PHO85, stronger effect = lower value 0.203 | S. cerevisiae deletion strains, locus YPL153C, strain RAD53, stronger effect = lower value 0.196 | S. cerevisiae deletion strains, locus YPL204W, strain HRR25, stronger effect = lower value 0.199 | S. cerevisiae deletion strains, locus YPL256C, strain CLN2, stronger effect = lower value 0.313 | S. cerevisiae deletion strains, strain NNK1, stronger effect = lower value 0.34

Reference: PubChem BioAssay AID1159580 (chemical genetic matrix, 2015)
